# Experimental data taken from PubChem BioAssay (NCATS).
# “And” between values parts separate entries of the source, which are not always exact repeats. Equal entries are not always repeated. Records with an inconclusive call do not appear. The source made the active and inactive calls. Unless noted, the call rests on the fitted dose curve.
# Key:
# [1] = qHTS Assay for Lipid Storage Modulators (AID 1519); details: Drosophila S3 cells, BODIPY lipid droplet/cell ratio, laser cytometry, cells loaded with oleic acid; on activity change, negative = inhibition: on the % scale 0 is the no-effect control and ±100 the full control effect
# Outline: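 Cells seeded at 5,000 per well were treated with compounds over a concentration series and loaded with oleic acid (400 uM, as added). Lipid droplet fluorescence (488 nm excitation, 500-530 nm channel) was read by laser-scanning cytometry and normalized to 20 uM Triacsin C.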
# [2] = Validation of Assay for Modulators of Lamin A Splicing (AID 1459; active means well fitted curve in the direction sought with a large enough effect in the signal ratio; the % refers to the signal ratio;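 further: cells exposed to compound for two days before reading; 0% is about no effect; ratio rise marks activators and ratio drop marks inhibitors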); details: Lamin A splicing dual RFP/GFP fluorescence reporter; series mostly up to 9.22 µM
# Outline: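 Splicing correction read as GFP (500-530 nm) over DsRed2 (575-640 nm) object intensity after 48 h compound exposure of reporter HeLa S3 clones (600 cells/well, 2% FBS medium); ancitabine and cycloheximide titrations, 0.5% DMSO as vehicle.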
# [3] = target: DNA repair nuclease/redox regulator APEX1 (Homo sapiens) (UniProt P27695); experiment: qHTS Validation Assay for Inhibitors of the Human Apurinic/apyrimidinic Endonuclease 1 (APE1) (AID 1705; active means well fitted curve in the direction sought with a large enough effect; an effect the other way counts as inactive or inconclusive; further: potency means the concentration at half of the fitted maximal effect;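 on activity change, negative = inhibition: TAMRA fluorescence gain over two minutes as APE1 cuts a quenched THF abasic duplex; on the % scale 0 is the no-effect control and ±100 the full control effect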); details: purified APE1 endonuclease activity, fluorescence, titration; series mostly up to 57.1 µM
# Chain of DNA repair nuclease/redox regulator APEX1 (Homo sapiens) (P27695 whole entry, looked up): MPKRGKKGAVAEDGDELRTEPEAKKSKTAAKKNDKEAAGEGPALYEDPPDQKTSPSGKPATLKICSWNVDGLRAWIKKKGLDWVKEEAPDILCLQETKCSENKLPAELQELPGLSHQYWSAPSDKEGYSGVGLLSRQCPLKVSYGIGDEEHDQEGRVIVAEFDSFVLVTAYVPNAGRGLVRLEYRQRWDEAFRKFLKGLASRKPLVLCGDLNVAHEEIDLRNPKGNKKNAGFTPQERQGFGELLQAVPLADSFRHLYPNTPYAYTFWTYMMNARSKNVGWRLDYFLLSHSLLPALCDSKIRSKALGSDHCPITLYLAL
# Outline: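 Activity read as rising fluorescence (598 nm emission, 525 nm excitation) from incision of a TAMRA/BHQ-2 duplex carrying a THF abasic site (50 nM). Compound and enzyme sat 15 min at RT before substrate start; signal change between first and third 60-s reads.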
# [4] = Counterscreen for APE1 Inhibitors: Fluorescent Dye Displacement Validation Assay (AID 1707; active means well fitted curve in the direction sought with a large enough effect; an effect the other way counts as inactive or inconclusive;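 further: plate controls were ThO with dsDNA and no compound for no effect and ThO without dsDNA for full effect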); details: fluorescent dye displacement from DNA; series mostly up to 57.1 µM
# Outline: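 Thiazole Orange (250 nM) bound to 50 nM TAMRA-labelled dsDNA with tetrahydrofuran abasic site; displacement by DNA-binding compounds lowers fluorescence. Buffer 50 mM Tris-HCl pH 7.5, 50 mM NaCl, 2 mM MgCl2, 0.01% Tween-20; endpoint read at 480/540 nm.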
# [5] = target: Alpha-galactosidase A (Homo sapiens) (UniProt P06280); experiment: Counterscreen for Glucocerebrosidase Inhibitors: qHTS Assay for Human alpha-Galactosidase at pH 4.5 (AID 992; active means well fitted curve in the direction sought with a large enough effect; an effect the other way counts as inactive or inconclusive; further: 0% is about no effect); details: purified enzyme, fluorogenic substrate; series mostly up to 76.9 µM
# Chain of Alpha-galactosidase A (Homo sapiens) (P06280 whole entry, looked up): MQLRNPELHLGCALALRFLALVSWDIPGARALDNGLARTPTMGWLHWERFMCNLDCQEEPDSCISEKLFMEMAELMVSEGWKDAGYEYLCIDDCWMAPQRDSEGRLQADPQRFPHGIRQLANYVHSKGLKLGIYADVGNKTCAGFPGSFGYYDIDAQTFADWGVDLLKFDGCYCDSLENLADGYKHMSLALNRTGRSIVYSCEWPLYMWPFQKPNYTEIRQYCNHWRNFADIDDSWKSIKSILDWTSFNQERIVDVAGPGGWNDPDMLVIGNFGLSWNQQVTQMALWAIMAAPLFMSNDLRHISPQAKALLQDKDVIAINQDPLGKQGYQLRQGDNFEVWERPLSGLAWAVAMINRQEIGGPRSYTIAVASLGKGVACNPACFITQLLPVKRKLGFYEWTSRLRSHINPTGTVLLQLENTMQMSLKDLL
# Outline: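 Human enzyme (2 nM) with 80 uM 4-methylumbelliferyl alpha-D-galactopyranoside in 50 mM citric acid, 0.005% Tween-20, pH 4.5, 20 min at room temperature. Compounds 0.7 nM–77 uM; fluorescence Ex 365/Em 440 after pH 10 stop; AC50 from Hill fits.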
# [6] = measured here: cell count channel max response
# [7] = measured here: lipid channel max response
Compound,"activity change, negative = inhibition ([1]; at 57.5 µM (top of the series))","max response [1, 6]","max response [1, 7]",outcome [2],Potency [3],outcome [4],outcome [5],"activity change, negative = inhibition ([1]; at 25.7 µM (top of the series))"
O=C(OCC(O)CO)c1ccccc1Nc1ccnc2cc(Cl)ccc12 (stereo not given),0.748% (inactive),5.57%,7.83%,,,,,
CN1C2CCC1CC(OC(=O)c1c[nH]c3ccccc13)C2 (stereo not given),1.19% (inactive),10.2%,11.1%,inactive,39.8 µM (active),inactive,,
CCC(NC(C)C)C(O)c1ccc(O)c(O)c1 (stereo not given),1.71% (inactive),7.27%,6.31%,inactive,inactive,inactive,,
CCCn1c(=O)[nH]c(=O)c2[nH]cnc21,-0.904% (inactive),29.5%,25.8%,inactive,inactive,inactive,inactive,
CN(C)CCCOc1nn(Cc2ccccc2)c2ccccc12,,1.49%,-2.83%,,,,,-3.69% (inactive)
O=C(O)c1cc2cc(Cc3cccnc3)ccc2o1,4.53% (inactive),9.59%,18.2%,inactive,inactive,inactive,inactive,
Cc1cccc(C)c1NC(=O)CN1CCN(CCCC(c2ccc(F)cc2)c2ccc(F)cc2)CC1,,-22.3%,-28.7%,,,,,-4.87% (inactive)
CC(C)COC(=O)OCN1C(=O)CN(CCN2CC(=O)N(COC(=O)OCC(C)C)C(=O)C2)CC1=O,1.23% (inactive),3.57%,4.19%,inactive,,inactive,inactive,
CCCCOc1ccc(C(=O)CCN2CCCCC2)cc1,-7.63% (inactive),0.252%,0.832%,,,,,
NCCCC[C@H](N[C@@H](CCc1ccccc1)C(=O)O)C(=O)N1CCC[C@H]1C(=O)O,,1.7%,0.636%,,,,,0.781% (inactive)
CN1CCN(CCCN2c3ccccc3Sc3ccc(S(=O)(=O)N(C)C)cc32)CC1,,-3.59%,-5.35%,,,,,-2.96% (inactive)
CCCC(=O)Nc1ccc(OCC(O)CNC(C)C)c(C(C)=O)c1 (stereo not given),5.02% (inactive),16.7%,24.3%,,,,,
CC1(C)CCC(NC(=O)[C@@H](N)CCC(=O)O)CC1,,,,inactive,inactive,inactive,,
COc1cc(OC)cc(OC)c1,0.768% (inactive),-0.306%,3%,,,,,
CCN(CCCc1ccccc1)CCCc1ccccc1,3.79% (inactive),1.49% and 14.3%,-0.884% and 21.1%,,,,,-2.55% (inactive)
Nc1nc2ncc(CNc3ccc(C(=O)N[C@@H](CCC(=O)O)C(=O)O)cc3)nc2c(=O)[nH]1,8.45% (inactive),-7.62% and 6.6%,-8.4% and 15.7%,,,,,-2.19% (inactive)
C/C=C(/C(=C/C)c1ccc(O)cc1)c1ccc(O)cc1,15.3% (inactive),6.35%,27.9%,,,,,
